Assay results as given in PubChem BioAssay AID686979 (National Center for Advancing Translational Sciences (NCATS), 2013).
About 50,000 (12%) of roughly 420,000 compounds were called active. Inconclusive results (about 26%) are left out. The list comes from a sample in which actives are over-represented; it also holds similar structures and randomly drawn compounds. Values without a mark were called inactive. Calls come from the whole dose curve; as a rule, active = well fitted inhibition curve with a large enough effect; inconclusive = small, poorly fitted or top-dose-only effect; inactive = flat fitted curve, though single readings scatter.

test: qHTS for Inhibitors of human tyrosyl-DNA phosphodiesterase 1 (TDP1): qHTS in cells in presence of CPT; details: chicken DT40 Tdp1-/-;hTDP1 cells + 20 nM CPT, ATP luminescence, 48 h; series mostly up to 46.2 µM; activity change, negative = growth inhibition: at the top concentration; note: nearly all actives have a fitted effect of over 55% in size
How it was run: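 Chicken DT40 Tdp1-/- cells stably complemented with human TDP1 were seeded at 400 cells/well in medium containing 20 nM camptothecin, exposed to pin-transferred compounds, and grown at 37 °C for at least 48 hr. Viability was read as ATP luminescence.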
% is set by controls: 0 for no effect and ±100 for the full control effect; potency is the fitted concentration of half-maximal effect.

Row | Compound | activity change, negative = growth inhibition [%] | Potency
1 | COCC(C)NC(=O)CSc1nc2nn(-c3ccccc3)c(=O)c-2c2n1CCCCC2 (stereo not drawn) | 2.87 | –
2 | CN1C(=O)[C@H]2[C@@H](C3CC3)N3C(=O)CN(Cc4ccccc4)C(=O)[C@@]3(C)[C@H]2C1=O | 28.2 | –
3 | Cc1nnc(SCC(=O)Nc2ncc3c(n2)CC(C)(C)CC3=O)s1 | -8.13 | –
4 | Cc1noc(NS(=O)(=O)c2ccc(NC(=O)c3oc4ccc(F)cc4c3C)cc2)c1C | -14.1 | –
5 | Cc1cc(/C=C2/SC(=O)N(CC(=O)N3CCCC3)C2=O)c(C)n1C | 10.4 | –
6 | CCCC1CCC(=NNC(=S)NCCc2ccccc2)CC1 (stereo not drawn) | – | 16.4 µM (active)
7 | COCCCN1C(=O)C(CC(=O)NCc2cccs2)CC(C(=O)N2CCOCC2)=C1C (stereo not drawn) | -3.22 | –
8 | N/C(=N\OC(=O)CCCC(=O)O)c1ncc(C(F)(F)F)cc1Cl | -7.67 | –
9 | Cc1ccc2nnn(Cc3cccc(C(C)(C)C)c3O)c2c1 | – | 20.6 µM (active)
10 | CC1(C)Oc2ccc3ccc(=O)oc3c2/C(=N/O)C1=O | 10.3 | –
11 | CCc1nc2c(OCC(N)=O)cccn2c1N(C)C(=O)c1ccc(OC)cc1 | -52.9 | –
12 | NNc1nnc(NN)c2ccccc12 | -1.76 | –
13 | CCCCN(C(=O)c1cccc(N2C(=O)c3ccccc3C2=O)c1)c1c(N)n(CCCC)c(=O)[nH]c1=O | -0.716 | –
14 | Cc1ccccc1N1CC(C(=O)Nc2ccc(S(=O)(=O)N3CCCC3)cc2)CC1=O (stereo not drawn) | -23.3 | –
15 | CC(C)Cc1ccc(-c2cc3nc(NCc4cccc(Cl)c4)ccn3n2)cc1 | – | 20.6 µM (active)
16 | CCOC(=O)CC1(NC(=O)c2cc(COc3cncc(Cl)c3)on2)CCCCC1 | – | 23.1 µM (active)
17 | Cc1ccc(C)c(S(=O)(=O)Nc2cccc(-n3cnnn3)c2)c1 | -20.1 | –
18 | O=C(NCc1ccccn1)c1c(O)c2c([nH]c1=O)CCCC2 | -28.7 | –
19 | Cc1ccc(/C=N/NC(=S)Nc2cccc(S(=O)(=O)N(C)C)c2)o1 | – | 4.61 µM (active)
20 | CCOC(=O)C1CCN(C(=O)CN2C(=O)c3cccnc3Oc3ccc(C)cc32)CC1 | 1.02 | –
21 | CC1(C)C=Cc2c(ccc3c2OC[C@@H](c2ccc(O)cc2O)C3)O1 | – | 25.9 µM (active)
22 | Cc1cc(C)cc(NC(=O)CSc2oc(-c3ccccc3)nc2S(=O)(=O)c2ccc(Cl)cc2)c1 | – | 5.17 µM (active)
23 | COc1ccccc1C(=O)N1C(CC(=O)Nc2ccccc2C)C(=O)NC2CCCCC21 (stereo not drawn) | -19 | –
24 | CC1=C(N2CCN(c3ncccn3)CC2)CCC1=O | -1.99 | –
25 | CCCCN(C(=O)CCNC(=O)NC12CC3CC(CC(C3)C1)C2)c1c(N)n(CCCC)c(=O)[nH]c1=O | -12.9 | –
26 | COc1ccc(N/C=C(\C2OC(=O)c3ccccc32)[N+](=O)[O-])cc1 (stereo not drawn) | -1.24 | –
27 | O=C(COC(=O)/C=C/c1cccc(Cl)c1)NCCc1ccccc1 | 0.178 | –

Row | Compound | activity change, negative = growth inhibition [%] | Potency
28 | C=C1C(=C/C=C2\CCC[C@]3(C)[C@@H]([C@H](C)CCCC(C)(C)O)CC[C@@H]23)C[C@@H](O)C[C@@H]1O | – | 9.44 µM (active)
29 | O=C(Nc1ccccc1)Nc1ccc(C(F)(F)F)cn1 | -14.5 | –
30 | CCOc1ccc(NCCC(=O)c2ccc3c(c2)OCO3)cc1 | – | 25.9 µM (active)
31 | Cc1ccc(OCC(=O)Nc2ccc(OCc3cc(=O)n4c(C)csc4n3)cc2)cc1C | 2.52 | –
32 | O=C(CSc1nnc(CNC(=O)c2ccccc2)n1-c1ccc(F)cc1)Nc1ccccc1F | -13.6 | –
33 | CCOC1=C2[C@H]([C@H]3C(=O)N(c4ccccc4)C(=O)[C@H]3C1)[C@@H](c1ccccc1)N(S(=O)(=O)c1ccc(C)cc1)[C@H]2c1ccccc1 | -13.4 | –
34 | CC1(C)O[C@@H]2CC3C4C[C@H](F)C5=CC(=O)C=CC5(C)C4C(O)CC3(C)[C@]2(C(=O)CO)O1 (stereo partly drawn) | -14.3 | –
35 | Cc1nnsc1C(=O)N/N=C/c1cccc(C(F)(F)F)c1 | 2.4 | –
36 | CC1(C2CC2)NC(=O)N(CC(=O)N2CCN(c3ccccc3F)CC2)C1=O (stereo not drawn) | -21.8 | –
37 | NS(=O)(=O)c1ccc(NC(=S)N2CCCC2)cc1 | -3.82 | –
38 | O=C(CSc1nnc(-c2ccc([N+](=O)[O-])cc2)o1)Nc1ccccn1 | -12.2 | –
39 | O=C(c1cccc(Br)c1)N1CCN(Cc2cc(=O)n3nc(-c4ccccc4)sc3n2)CC1 | -1.68 | –
40 | COc1ccc(NC(=O)CN(C)C(=O)c2cc(C3CC3)nn2-c2ccccc2)cc1 | -20.1 | –
41 | COc1ccc(NC(=O)C2C3CCC(O3)C2C(=O)O)cc1OC (stereo not drawn) | -3.95 | –
42 | CCOC(=O)c1ccc2[nH]c(C)c(CN3CCN(C)CC3)c(=O)c2c1 | 12.7 | –
43 | CCC(C)[C@@H](C(=O)N1CCNCC1)n1cc(CCCCN)nn1 (stereo partly drawn) | 10.6 | –
44 | COc1ccc(C(=O)Cc2cnn(-c3ccccc3)c2)c(O)c1 | -20.1 | –
45 | Cc1ccc(S(=O)(=O)N2CCc3cc(C(=O)Nc4ccc(Cl)cc4C)ccc32)cc1 | -7.99 | –
46 | COc1ccc(N(Cc2ccccc2)S(=O)(=O)c2cccc(C(=O)O)c2)cc1 | -6.42 | –
47 | CCOC(=O)c1c(NC(=O)CSc2cn(CCNC(=O)c3cccc(C(F)(F)F)c3)c3ccccc23)sc2c1CCC2 | -11.3 | –
48 | COc1ccc(NC(=O)C2Cc3c(-c4ccc5c(c4)OCO5)ccnc3O2)cn1 (stereo not drawn) | – | 4.11 µM (active)
49 | CNc1ccc(-c2nc(-c3ccccc3C)no2)cc1[N+](=O)[O-] | -4.91 | –
50 | COc1ccc(C(=O)NC(=S)N2CCNC(=O)C2CC(=O)OC(C)C)cc1 (stereo not drawn) | -7.41 | –
51 | CCOc1ccc(C(=O)NC(=S)Nc2ccc(NC(=O)C(C)C)cc2)cc1[N+](=O)[O-] | -16.5 | –
52 | CC(Oc1ccc2ccccc2c1)C(=O)NNC(=S)NC(=O)c1ccco1 (stereo not drawn) | – | 23.1 µM (active)
53 | COc1ccc(NC(=O)C(CC(C)C)NC(=O)C2CCC(C)CC2)cc1 (stereo not drawn) | -10.8 | –
